# In PubChem BioAssay AID504339 (National Center for Advancing Translational Sciences (NCATS), 2011):
# The campaign covered roughly 390,000 compounds. About 17,000 (4.4%) were called active. Roughly 8% stayed inconclusive and do not appear here. For the sample, actives were picked, then their nearest neighbours and some compounds at random. A number with no mark means an inactive call. Calls come from the whole dose curve; as a rule, active = well fitted inhibition curve with a large enough effect; inconclusive = small, poorly fitted or top-dose-only effect; inactive = no such curve, though single readings can be large or run the other way.
# Biological target: Lysine-specific demethylase 4A (Homo sapiens) (UniProt O75164)
# Sequence (O75164 whole entry, looked up, the tested form may be a part): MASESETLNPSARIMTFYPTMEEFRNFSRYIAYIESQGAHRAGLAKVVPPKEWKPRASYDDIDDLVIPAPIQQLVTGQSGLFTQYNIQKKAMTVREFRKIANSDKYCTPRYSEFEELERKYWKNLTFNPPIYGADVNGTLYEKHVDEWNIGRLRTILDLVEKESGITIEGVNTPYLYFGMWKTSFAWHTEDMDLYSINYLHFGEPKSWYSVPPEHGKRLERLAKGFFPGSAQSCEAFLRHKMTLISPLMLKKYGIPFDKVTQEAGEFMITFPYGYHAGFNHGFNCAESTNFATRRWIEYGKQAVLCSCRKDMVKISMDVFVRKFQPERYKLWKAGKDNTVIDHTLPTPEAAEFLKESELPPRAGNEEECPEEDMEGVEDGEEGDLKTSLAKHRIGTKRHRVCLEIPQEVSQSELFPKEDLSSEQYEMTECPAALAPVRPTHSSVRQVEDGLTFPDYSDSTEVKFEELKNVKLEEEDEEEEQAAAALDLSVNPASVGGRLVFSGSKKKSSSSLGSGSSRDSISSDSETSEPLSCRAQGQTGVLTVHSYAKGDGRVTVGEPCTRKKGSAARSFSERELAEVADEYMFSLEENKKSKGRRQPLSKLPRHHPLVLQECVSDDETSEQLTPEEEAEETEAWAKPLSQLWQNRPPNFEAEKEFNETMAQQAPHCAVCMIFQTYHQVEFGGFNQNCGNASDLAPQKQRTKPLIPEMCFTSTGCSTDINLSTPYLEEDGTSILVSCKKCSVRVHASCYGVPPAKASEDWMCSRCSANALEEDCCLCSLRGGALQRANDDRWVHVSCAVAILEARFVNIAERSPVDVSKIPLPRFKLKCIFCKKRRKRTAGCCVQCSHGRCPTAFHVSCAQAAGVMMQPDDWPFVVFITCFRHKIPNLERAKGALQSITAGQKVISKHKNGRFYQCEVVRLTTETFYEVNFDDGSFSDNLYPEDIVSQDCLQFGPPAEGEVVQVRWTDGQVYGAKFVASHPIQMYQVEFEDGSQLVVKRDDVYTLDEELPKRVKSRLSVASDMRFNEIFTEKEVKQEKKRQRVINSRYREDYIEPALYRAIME
# Assay: qHTS Assay for Inhibitors of JMJD2A-Tudor Domain; note: nearly all actives have a fitted effect of over 50% in size
# Conditions: AlphaScreen JMJD2A-Tudor / H3K4me3 peptide binding; series mostly up to 114 µM; activity change, negative = inhibition: at the top concentration
# % is set by controls: 0 for no effect and ±100 for the full control effect; potency is the fitted concentration of half-maximal effect.
Structure (SMILES),"activity change, negative = inhibition",Potency
Cc1cc(NC(=O)c2cccc(Cl)c2)ccc1-c1cc2ccccc2oc1=O,-15%,–
CCC(=O)Nc1ccc(C)cc1-c1nc2ccccc2n(Cc2ccccc2)c1=O,-0.993%,–
COc1ccc(-c2c3c(=O)n(C)c(=O)n(C)c3c3c(C)nc4ccccc4n23)cc1,-2.41%,–
CC1CN(C(=O)N2CCC(C(=O)NCc3cccs3)CC2)c2ccccc2O1 (stereo unspecified),0%,–
CCC(=O)N1CCc2cc(S(=O)(=O)NC(Cc3ccccc3)C(=O)NCc3ccc(C)cc3)ccc21 (stereo unspecified),-3%,–
COc1ccccc1CNC(=O)c1ccc(-n2c(C)cc3c2CCCC3)cc1,-28.7%,–
CCN(CC)CCOc1ccc2c(c1)C(=NNC(=O)c1ccccn1)c1cc(OCCN(CC)CC)ccc1-2,–,25.1 µM (active)
N#CN1CCC(NC(=O)c2ccc(F)cc2)CC1,-14.4%,–
Brc1nc2ncnc(NCc3ccco3)c2[nH]1,-4.62% [at 57.1 µM],–
N#Cc1ccc(OC2=NS(=O)(=O)c3ccccc32)cc1,-12.8%,–
O=C(NCC12CC3CC(CC(C3)C1)C2)c1cc2nc(-c3ccccc3)cc(C(F)(F)F)n2n1,17.5%,–
O=C(O)CCC(=O)N(Cc1ccccc1)Cc1ccccc1,-17.7%,–
Cc1ccc2c(c1)C1CN(C)CCC1N2S(=O)(=O)c1ccc(Oc2ccc([N+](=O)[O-])cc2)cc1 (stereo unspecified),–,22.4 µM (active)
COc1ccc(-c2cccc(NS(=O)(=O)c3cc(C)c(OC)c(C)c3C)c2)nn1,-23.6%,–
CCOC(=O)C1CCCN(C(=O)Cn2ncc3c(C)n(Cc4ccc(F)cc4)c(C)c3c2=O)C1 (stereo unspecified),-21.8%,–
Cc1cc(Nc2ccc(N3CCOCC3)cc2)c2cccc(C)c2n1,-25.5%,–
CCOc1ccc(NC(=O)C2CCN(S(=O)(=O)c3cc(-c4noc(C)n4)ccc3C)CC2)cc1,-2.67%,–
Cc1cccc(N2CCN(C(=O)c3ccccc3NC(=O)C3CCCCC3C(=O)O)CC2)c1 (stereo unspecified),-8.22%,–
Cc1cccc(-n2ccnc2SCC(=O)Nc2cc(C(F)(F)F)ccc2Cl)c1,-32.9%,–
Nc1ccc2nc3c(=O)[nH]c(=S)[nH]c3nc2c1,–,2.51 µM (active)
CC1=C(c2ccc(Cl)cc2)S(=O)(=O)N=C1N1CCN(c2cc(C)ccc2C)CC1,-15.2%,–
COc1ccc(OCC(=O)OCCN(C)C)cc1,1.03%,–
Oc1ccc2nc(Cc3ccccc3)[nH]c2c1,-15.7%,–
N#Cc1nc(Nc2cc(F)cc(Cl)c2)nc(NC2CCCC2)n1,-3.42%,–
O=C(OCC#CCSc1nnc(-c2ccco2)o1)c1ccc(F)cc1,23.8%,–
N#C/C(=C(\O)C(F)(F)F)c1nnc2n1CCCCC2,1.4%,–

Structure (SMILES),"activity change, negative = inhibition",Potency
Cc1ccc(Cl)c(NC(=O)CN(C)CC(=O)Nc2ccc(F)c(F)c2F)c1Cl,–,70.8 µM (active)
COc1ccc(C(=O)COC(=O)C(O)c2ccccc2)c(OC)c1 (stereo unspecified),-30%,–
CCOC(=O)CSc1ncc(-c2cccc(Cl)c2)cn1,77.5%,–
Cc1ccc(C)n1-c1nnc(N2CCC(C(=O)NCc3ccccc3Cl)CC2)s1,-13.1%,–
Cc1cccc(N2CCN(C(=O)c3ccc(Nc4nc5ccccc5n5nnnc45)cc3)CC2)c1C,-9.59%,–
Cc1ccc(CNC(=O)CCc2c(C)nc3c(c(C)nn3-c3ccccc3)c2C)cc1,-6.38%,–
Cc1ccc(CCNC(=O)c2ccc(CNS(=O)(=O)c3ccc(C)cc3)cc2)cc1,-9.48%,–
O=[N+]([O-])c1ccccc1S(=O)(=O)Nc1cccc2cccnc12,–,56.2 µM (active)
COc1ccc(-c2nnc(-c3ccc4ccccc4c3)o2)cc1,0%,–
COc1ccc(NC(=O)CSc2nc3ccccc3n2CC(=O)N2CCCCC2C)cc1 (stereo unspecified),-25.8%,–
CCOC(=O)Cc1csc(NC(=O)CSc2nc(C)cc(=O)[nH]2)n1,–,20 µM (active)
Cc1cc(C(F)(F)F)nc(SCC(=O)Nc2nccs2)n1,-8.22%,–
O=C(Nc1ccccc1[N+](=O)[O-])C1C(c2ccccc2)=C1c1ccccc1,-11.9%,–
S=C(NNC(=S)NC1CC2C=CC1C2)NC1CC2C=CC1C2 (stereo unspecified),–,3.16 µM (active)
COC(=O)c1ccc(NC(=S)NN2CCOCC2)cc1,-4.79%,–
COc1cc(/C=N/Nc2ccc(C)cc2)cc(Br)c1O,–,50.1 µM (active)
COc1ccc(NC(=O)Cn2c(=O)n(CCC(C)C)c(=O)c3cccnc32)cc1Cl,-14.9%,–
COc1ccc(NC(=O)C2CCCN(S(=O)(=O)c3cccc4nonc34)C2)cc1Cl (stereo unspecified),2.05%,–
O=C(CC1N=C2c3ccccc3N=C(SCc3ccc(F)cc3)N2C1=O)NCc1cccs1 (stereo unspecified),-21%,–
COCCN(Cc1ccco1)C(=O)Cn1ncc2c([nH]c3ccccc32)c1=O,-21.5%,–
COc1ccccc1-c1nnc(NC(=O)c2cccc(N3C(=O)CCC3=O)c2)o1,–,35.5 µM (active)
COc1cc(C(=O)N2CCN(c3ccc(Nc4ccc(C)cc4)nn3)CC2)cc(OC)c1OC,-20.8%,–
Cc1ccc(S(=O)(=O)NCC(=O)N2CCN(c3ccccn3)CC2)cc1,-6.57%,–
Oc1oc(-c2ccccc2Br)nc1/C=N/c1ccccn1,-28.1%,–
COC(=O)C1=C(C)NC2=C(C(=O)c3ccccc32)C1c1ccc(-c2ccc(C(=O)O)cc2)o1 (stereo unspecified),-17.6% [at 11.4 µM],–
